# Assay results reported in PubChem BioAssay.
# Target: NADPH oxidase 5 (Homo sapiens) (UniProt Q96PH1)
# Assay: compounds shifting NOX5 Amplex Red fluorescence – cell-based, HEK293-NOX5, NOX inhibitor project, primary screen (AID 1161)
# Details: HEK293-NOX5, ionomycin, 45 min, higher = more signal
# NADPH oxidase 5 (Homo sapiens), sequence (Q96PH1 whole entry, looked up): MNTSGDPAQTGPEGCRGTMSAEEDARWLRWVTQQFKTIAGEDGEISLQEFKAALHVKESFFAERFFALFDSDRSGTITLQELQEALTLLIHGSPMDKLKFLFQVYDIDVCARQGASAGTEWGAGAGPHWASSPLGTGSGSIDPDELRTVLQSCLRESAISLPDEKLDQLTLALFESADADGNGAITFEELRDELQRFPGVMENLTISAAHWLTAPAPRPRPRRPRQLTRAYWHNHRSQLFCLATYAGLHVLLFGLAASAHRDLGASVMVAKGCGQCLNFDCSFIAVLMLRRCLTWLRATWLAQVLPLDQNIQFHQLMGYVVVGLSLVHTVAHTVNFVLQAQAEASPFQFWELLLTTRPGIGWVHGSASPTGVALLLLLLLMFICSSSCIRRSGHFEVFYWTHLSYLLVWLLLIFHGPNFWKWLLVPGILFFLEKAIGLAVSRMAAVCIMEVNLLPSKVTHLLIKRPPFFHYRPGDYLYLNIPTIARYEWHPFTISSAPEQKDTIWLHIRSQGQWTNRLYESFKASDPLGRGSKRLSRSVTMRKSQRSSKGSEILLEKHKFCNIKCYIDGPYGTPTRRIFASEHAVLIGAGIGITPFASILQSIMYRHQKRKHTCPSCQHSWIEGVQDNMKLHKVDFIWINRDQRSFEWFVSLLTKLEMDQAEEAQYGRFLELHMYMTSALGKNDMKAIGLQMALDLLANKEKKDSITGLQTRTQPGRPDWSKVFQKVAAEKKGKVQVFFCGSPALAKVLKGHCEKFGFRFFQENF
row,SMILES,z-score
1,CC[C@@H]1C=C(C(=O)O)[C@H](c2ccc(Br)cc2)N1S(=O)(=O)c1ccc(C)cc1,0.379
2,O=C1c2ccccc2[C@](Cc2ccccc2I)(C(=O)NCCN2CCOCC2)[C@H](c2ccc(CO)cc2)N1Cc1ccccc1Cl,0.608
3,COC(=O)[C@@]1(Cc2ccc(OC)cc2)[C@H]2c3cc(C(=O)N4CCCC4)n(CCN4CNCC4=O)c3C[C@H]2CN1C(=O)c1ccccc1,-4.44
4,COC(=O)[C@@]1(Cc2ccc(OC)cc2)[C@@H]2C(=CC(=O)[C@H]2CC(=O)C(=O)N2CCCC2)CN1C(=O)c1ccccc1,1.14
5,C=CCNC(=O)[C@@H]1[C@H]2C(=O)O[C@H](c3ccccc3)[C@H](c3ccccc3)N2[C@H](c2ccc(O)cc2)[C@@]12C(=O)N(C(=O)OCCOC)c1ccc(C#CCNC(N)=O)cc12,0.421
6,Cc1ccc(S[C@]2(C(=O)NCCCN(C)C)CC(=O)N(Cc3cc(C(F)(F)F)cc(C(F)(F)F)c3)[C@@H]2c2ccc(CO)cc2)cc1,0.942
7,COc1ccc([Si](C)(C)[C@H]2[C@H](CCO)O[C@@]3(C(=O)N(Cc4ccc(N(C=O)c5ccccc5)cc4)c4ccccc43)[C@@H]2C)cc1,2.37
8,[N-]=[N+]=Nc1ccccc1[C@H]1OC(c2ccc(OCCCO)cc2)=N[C@@]1(CCS(=O)(=O)c1ccccc1)C(N)=O,-0.909
9,NC(=O)NCC#Cc1ccc2c(c1)[C@]1(C(=O)N2)[C@H](c2ccccc2OCCO)N2[C@H](c3ccccc3)[C@H](c3ccccc3)OC(=O)[C@H]2[C@@H]1C(=O)Nc1nc2ccccc2s1,0.883
